Screening results as filed in PubChem BioAssay.
A selection: hits, their analogues and other compounds. The true share with any hit is near 2.4%.
D2 PAM-1 = Beta-Arrestin HTS for Positive Allosteric Modulators of the Human D2 Dopamine Receptor: Potentiators | potentiation, % (test concentration not listed) | actives 0.23% (n = 360,000) | DiscoveRx D2 beta-arrestin cells, luminescence, 90 min; 100% = 57 uM dopamine signal; in the data active = potentiation above about 50%; inconclusive = mostly about 30% to 49%
Target sequence (P14416 whole entry, looked up): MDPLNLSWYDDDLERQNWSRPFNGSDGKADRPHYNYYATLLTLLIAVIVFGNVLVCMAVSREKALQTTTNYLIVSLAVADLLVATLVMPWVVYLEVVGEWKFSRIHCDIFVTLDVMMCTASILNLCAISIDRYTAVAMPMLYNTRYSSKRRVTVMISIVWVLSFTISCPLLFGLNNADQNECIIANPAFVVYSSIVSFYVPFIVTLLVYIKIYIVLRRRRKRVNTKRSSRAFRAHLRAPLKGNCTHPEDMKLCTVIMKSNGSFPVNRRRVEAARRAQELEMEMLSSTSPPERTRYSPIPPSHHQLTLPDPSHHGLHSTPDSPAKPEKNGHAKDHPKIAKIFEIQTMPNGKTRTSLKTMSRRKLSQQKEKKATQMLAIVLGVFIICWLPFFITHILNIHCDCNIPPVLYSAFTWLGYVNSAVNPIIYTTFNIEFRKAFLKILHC
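PathHunter D2 cells, attached overnight at 37 deg C, received compound in DMSO plus dopamine at EC20 (50 nM final) for 90 min at 37 deg C. Beta-arrestin recruitment was read as luminescence after 1 h with detection reagent at ambient temperature.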
D2 PAM-2 = HTS Assay for Positive Allosteric Modulators of the Human D2 Dopamine Receptor: Primary Screen for Potentiators; potentiation, % at 10 µM; HEK293 T-REx D2, calcium flux, EC20 dopamine potentiation; actives 0.34% (n = 340,000); AID 485347, 2010;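 active = potentiation over 3 SD above the plate norm, cut at about 30% in these data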; also: 0% is about no effect
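Using a no-wash calcium dye in inducible, force-coupled HEK293 Trex cells expressing D2, we tracked fluorescence each second for 180 s after compound, then for 180 s after EC20 dopamine to detect augmented signalling.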
D2 ag-1 = HTS Assay for Allosteric Agonists of the Human D2 Dopamine Receptor: Primary Screen for Agonists; D(2) dopamine receptor (Homo sapiens), P14416; HEK293 T-REx D2 cells, calcium flux agonist mode; activation, % at 2 µM; actives 0.53% (n = 340,000);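 active = activation over 3 SD above normal in the single-dose calcium agonist read, cut at about 30% in these data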; also: 0% is about no effect
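Calcium-flux readout, 1 cycle/sec over 180 s following compound pin transfer, in inducible HEK293 Trex D2 cells (force-coupled); dopamine controls included. Positive calcium responses during this window marked compounds as potential agonists.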
D2 antagonist = HTS Assay for Allosteric Antagonists of the Human D2 Dopamine Receptor: Primary Screen for Antagonists; actives 2% (n = 340,000); inhibition, % at 10 µM; HEK293 TREx D2 cells, calcium flux, dopamine EC80; AID 485344, 2010; D(2) dopamine receptor (Homo sapiens), P14416; in the data active = inhibition above about 30%; inactive = below that, where a call was filed; also: 0% is about no effect
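Dopamine at EC80 is the agonist stimulus; test compounds precede it by 180 s. Calcium flux read kinetically in a force-coupled, inducible HEK293 T-REx D2 cell line.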
D2 ag-2 = Beta-Arrestin HTS for Positive Allosteric Modulators of the Human D2 Dopamine Receptor: Agonists; DiscoveRx PathHunter D2 beta-arrestin, luminescence, 90 min; 100% = 57 uM dopamine signal; activation, % (test concentration not listed); actives 0.084% (n = 360,000); AID 624465, 2012; in the data active = activation above about 40%; inconclusive = between about 15% and that limit
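Agonist mode: compounds alone added to overnight-plated D2 PathHunter cells for 90 min at 37 C, with 57 uM final dopamine (EC100) defining full response. Beta-arrestin recruitment detected by chemiluminescent reagent, read after 1 h at ambient temperature.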
* marks the source's active call; other numbers are inactive results.

Screening CCN(CC)C(=O)c1sc(NC(=O)c2nc3ncccn3n2)c(C(=O)OC)c1C returned D2 PAM-2 8 and D2 ag-1 0.
`CC(=O)CC1(O)C(=O)N(Cc2ccccc2)c2ccccc21` (stereo unspecified) gave D2 PAM-1 7, D2 PAM-2 -25, D2 ag-1 0, D2 antagonist 61* and D2 ag-2 0.
For CN1CCC(=O)N(CCSc2ccc(Br)cc2)CC1 the results were D2 PAM-1 -13, D2 PAM-2 3, D2 ag-1 -1, D2 antagonist 53* and D2 ag-2 -3.
`c1ccc(-c2ccccc2OCCCCN2CCCCCC2)cc1` gave D2 PAM-1 -8, D2 PAM-2 -41, D2 ag-1 0, D2 antagonist 148* and D2 ag-2 0.
COc1ccc(-c2nnc(C3CCN(C(=O)c4ccccc4F)CC3)o2)cc1 was read as D2 PAM-2 0 and D2 ag-1 0.
O=C(CC(=O)NCc1ccc(Cl)cc1)NCc1ccc(Cl)cc1 was read as D2 PAM-1 -2, D2 PAM-2 -16, D2 ag-1 1, D2 antagonist 7 and D2 ag-2 6.
`Brc1ccc(-c2noc(COc3ccc4c(c3)CCC4)n2)o1` gave D2 PAM-1 -1, D2 PAM-2 -5, D2 ag-1 0, D2 antagonist 43* and D2 ag-2 4.
Screening O=C(Nc1ccc(S(=O)(=O)Nc2ncccn2)cc1)c1cccnc1 returned D2 PAM-1 1, D2 PAM-2 6, D2 ag-1 0, D2 antagonist 42* and D2 ag-2 1.
`CN1CCN(CCC(=O)N2c3ccccc3Sc3ccc(C(F)(F)F)cc32)CC1` gave D2 PAM-1 -25, D2 PAM-2 -18, D2 ag-1 0, D2 antagonist -17 and D2 ag-2 -1.
`CC(C)Oc1ccc(CNC(=O)c2ccc3nc(Cc4ccccc4)oc3c2)cc1` gave D2 ag-1 1.
Cc1cc(C)c2c(n1)SCCN2C(=O)Nc1ccc(C(=O)Nc2ccc(C(C)C)cc2)cc1 was read as D2 PAM-2 -2 and D2 ag-1 0.
COc1ccc(N=Nc2nc3ccc(Br)cc3n2C)cc1 was read as D2 PAM-1 -46, D2 PAM-2 33*, D2 ag-1 0, D2 antagonist 23 and D2 ag-2 -7.
`COc1ccc2c(C)cc(SCc3c(C)noc3C)nc2c1` gave D2 PAM-1 -1, D2 PAM-2 -5, D2 ag-1 1, D2 antagonist 31* and D2 ag-2 1.
For CC(=O)N(C(C)=O)c1nc2nc(C)cc(C)n2n1 the results were D2 PAM-1 -1, D2 PAM-2 10, D2 ag-1 -1, D2 antagonist 102* and D2 ag-2 -4.
For CCOc1nc(C)ccc1-c1noc(-c2ccco2)n1 the results were D2 PAM-1 -10, D2 PAM-2 35*, D2 ag-1 0, D2 antagonist -13 and D2 ag-2 -1.
O=C(c1ccc(C(=O)N2CCCCCC2)cc1)N1CCCCCC1 was read as D2 PAM-1 1, D2 PAM-2 32*, D2 ag-1 0, D2 antagonist 5 and D2 ag-2 -4.
Screening CCc1cccc(NC(=O)CSc2ncc3c(n2)-c2ccc(Cl)cc2N(Cc2ccccc2)S3(=O)=O)c1 returned D2 PAM-2 -13 and D2 ag-1 0.
For Cc1ccc2[nH]c3nc(N/N=C/c4cccc(O)c4)nnc3c2c1 the results were D2 PAM-1 -2, D2 PAM-2 -11, D2 ag-1 0, D2 antagonist 37* and D2 ag-2 -1.
For COc1cccc(/C=N/NC(=O)CNC(=O)c2cccnc2)c1O the results were D2 PAM-1 0, D2 PAM-2 -2, D2 ag-1 1, D2 antagonist 3 and D2 ag-2 -1.
`CC(=O)c1sc(N/N=C\c2cccc(Br)c2)nc1C` gave D2 PAM-1 92*, D2 PAM-2 7, D2 ag-1 2, D2 antagonist -19 and D2 ag-2 inconclusive.
`CC1=C(C(=O)Nc2cccnc2)C(c2cccc(Br)c2)n2nc(SCc3ccccc3)nc2N1` (stereo unspecified) gave D2 PAM-2 -3 and D2 ag-1 0.
`Cc1ccc2nc(SCC(=O)N3CCCCCC3)nc(=O)n2c1` gave D2 PAM-1 -4, D2 PAM-2 -9, D2 ag-1 1, D2 antagonist 1 and D2 ag-2 0.
Screening O=C(CN1CCN(Cc2ccccc2)CC1)N1CCCc2ccccc21 returned D2 PAM-1 -23, D2 PAM-2 -17, D2 ag-1 -1, D2 antagonist 32* and D2 ag-2 -7.
COc1cc(NC(=O)c2ccc3c(c2)OCO3)ccc1NC(=O)C(C)C was read as D2 PAM-1 -6, D2 PAM-2 -2, D2 ag-1 -1, D2 antagonist 64* and D2 ag-2 -5.
CC1CN(c2ncnc3c2cnn3-c2ccc(Cl)cc2)CC(C)O1 (stereo unspecified) was read as D2 PAM-1 0, D2 PAM-2 22, D2 ag-1 -1, D2 antagonist 31* and D2 ag-2 0.
Screening Oc1ccc(C(=S)N2CCCC2)cc1 returned D2 PAM-1 -4, D2 PAM-2 -6, D2 ag-1 1, D2 antagonist 9 and D2 ag-2 -2.
Screening COC(=O)CC(NS(=O)(=O)c1cccs1)c1ccc2c(c1)OCO2 (stereo unspecified) returned D2 PAM-1 -7, D2 PAM-2 3, D2 ag-1 0, D2 antagonist 14 and D2 ag-2 4.
Screening Nc1cc(C(F)(F)F)ccc1-n1cccc1 returned D2 PAM-1 1, D2 PAM-2 -9, D2 ag-1 0, D2 antagonist 39* and D2 ag-2 0.
`CCOC(=O)c1c(S(=O)(=O)NCC(=O)N(C)Cc2ccccc2)c(C)n(C)c1C` gave D2 PAM-2 9 and D2 ag-1 0.
For O=C(NNC(=O)c1ccc(NC(=O)c2ccccc2)cc1)c1ccc(F)cc1 the results were D2 PAM-1 -3, D2 PAM-2 5, D2 ag-1 -1, D2 antagonist -3 and D2 ag-2 1.
